In PubChem BioAssay (NCI) one finds growth data, which are given here for 17 compounds.

Among the test systems are BT-549 breast; MDA-MB-435 melanoma; SW-620 colon; MCF7 breast; HCT-116 colon; HCC-2998 colon; KM12 colon.
Common to all, as to experiment: NCI-60 one-dose screen, 48 h (100 = growth as untreated, 0 = no growth, -100 = all killed)
What all share (conditions): 10 µM unless noted

This is part of a sample that, as a whole, favours compounds with a hit. Of some 83,000 tested, about 20% had one in any assay.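 Testing used 96-well plates and a 48-hour single-concentration exposure. Example: -40 means 40% of the starting cells died.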 Unmarked numbers belong to inactive results. The source made the active and inactive calls. The calls were made as follows: active = growth percent below 10; inactive = the rest.

For `Cc1nc2sc(C(=O)Nc3ccccc3)c(N)c2cc1C(C)O` (centres undefined), the growth with BT-549 breast is 74.3%; in the assay on MDA-MB-435 melanoma, -41.1% (active); in the assay on SW-620 colon, 26.4%; in the assay on MCF7 breast, 16.7%; with HCT-116 colon, 30.2%; in the assay on HCC-2998 colon, 46.8%. In the assay with KM12 colon, the growth was 26.1%.
In the case of `N#CC1(C#N)C2=C(CCCC2)NC(c2c(F)cccc2Cl)C1(C#N)C#N` (centres undefined), the growth is 60.4% with BT-549 breast; 18% with MDA-MB-435 melanoma; 48.8% with SW-620 colon; 21.1% with MCF7 breast; 52.7% with HCT-116 colon; 97.6% in the assay with HCC-2998 colon. Besides, in the assay with KM12 colon, the growth was 73.3%.
As to `COC(=O)[C@]1(C)CCC[C@]2(C)[C@H]3C[C@H]4C(C(C)C)=C[C@]3(CC[C@H]21)[C@@H]1C(=O)N(CCC#N)C(=O)[C@@H]14`, the growth in the assay with BT-549 breast was 59.5%; in the assay on MDA-MB-435 melanoma, 86.5%; in the assay on SW-620 colon, 89.9%; with MCF7 breast, 72.2%; in the assay on HCT-116 colon, 70.8%; in the assay on HCC-2998 colon it was 94.1%. In addition, the growth in the assay on KM12 colon was 82.7%.
For `Cc1cc(O)cc(O)c1N=NC1=NCCS1`, the growth with BT-549 breast was 93.9%; in the assay on MDA-MB-435 melanoma, 105%; in the assay on SW-620 colon, 111%; in the assay with MCF7 breast, 86.5%; in the assay on HCT-116 colon, 93.3%; in the assay with HCC-2998 colon, 95.7%. Also, the growth in the assay with KM12 colon is 102%.
Take `COc1ccc2nc3nc4ccc[nH]c4cc3c2c1`: the growth with BT-549 breast is 84.1%; in the assay on MDA-MB-435 melanoma, 101%; with SW-620 colon it was 95.7%; in the assay with MCF7 breast, 5.69% (active); in the assay on HCT-116 colon, 104%; in the assay on HCC-2998 colon, 101%. In addition, in the assay on KM12 colon, the growth is 52.1%.
Regarding `C[C@H](Oc1cc(-c2cnn(C3CCNCC3)c2)cnc1N)c1c(Cl)ccc(F)c1Cl`, the growth is 75.7% with BT-549 breast; 66.1% in the assay with MDA-MB-435 melanoma; 79.5% in the assay on SW-620 colon; 37.6% in the assay with MCF7 breast; 31.9% in the assay with HCT-116 colon; 66% in the assay with HCC-2998 colon. For the same compound, in the assay with KM12 colon, the growth was 50.6%.
As to `COc1cc(NC(=O)COc2cc(C)nc3ccc(OC)cc23)cc(OC)c1`, the growth in the assay on BT-549 breast is 85.5%; in the assay on MDA-MB-435 melanoma, 100%; in the assay with SW-620 colon, 99.7%; in the assay with MCF7 breast, 86.8%; in the assay on HCT-116 colon, 90.2%; with HCC-2998 colon, 101%. Also, the growth in the assay on KM12 colon is 96.8%.
Turning to `COc1ccc(/C=C(/C(=O)N2CCN(Cc3ccccc3)CC2)c2cc(OC)c(OC)c(OC)c2)cc1O`, the growth with BT-549 breast is 77.2%; with MDA-MB-435 melanoma, 1.04% (active); in the assay on SW-620 colon, 45.6%; in the assay on MCF7 breast it was 20.9%; in the assay on HCT-116 colon, 32%; in the assay with HCC-2998 colon it was 95.8%. In the assay with KM12 colon, the growth was 55.9%.
For the compound `S=C(Nc1ccccc1)c1ccccn1`, the growth in the assay on BT-549 breast is 90.5%; in the assay on MDA-MB-435 melanoma it was 103%; in the assay on SW-620 colon, 89.6%; with MCF7 breast it was 77.5%; in the assay on HCT-116 colon, 92.5%; in the assay on HCC-2998 colon, 98.7%. Also, in the assay with KM12 colon, the growth was 99.8%.
As to `C=CCn1c(SCC(=O)Nc2ccc(C(=O)/C=C/c3ccc(Cl)cc3)cc2)nnc1-c1cc(OC)c(OC)c(OC)c1`, the growth in the assay with BT-549 breast was 94%; in the assay with MDA-MB-435 melanoma, 93.2%; with SW-620 colon it was 98.2%; in the assay with MCF7 breast, 41%; with HCT-116 colon, 6.42% (active); in the assay on HCC-2998 colon it was 106%. In the assay on KM12 colon, the growth was 93.3%.
Turning to `C#Cc1ccccc1NC(=O)c1sc2nc3c(cc2c1N)CCCCCC3`, the growth was 37.3% in the assay on BT-549 breast; 74.5% in the assay on MDA-MB-435 melanoma; 27.6% in the assay on SW-620 colon; 58.4% in the assay on MCF7 breast; 75.5% in the assay with HCT-116 colon; 104% in the assay on HCC-2998 colon. For the same compound, the growth in the assay with KM12 colon is 42.7%.
On to `COc1cc(N=Nc2cc(S(=O)(=O)O)cc3cc(S(=O)(=O)O)cc(O)c23)c(C)cc1N=Nc1c(S(=O)(=O)O)cc2cc(Nc3ccccc3)ccc2c1O`, for which the growth in the assay on BT-549 breast was 103%; in the assay with MDA-MB-435 melanoma, 109%; with SW-620 colon, 108%; in the assay on MCF7 breast, 103%; with HCT-116 colon, 98.4%; in the assay on HCC-2998 colon it was 105%. In addition, the growth in the assay on KM12 colon was 102%.
With `Cc1cccc2nc3c(n12)C(=O)C(=O)c1ccccc1-3`, the growth in the assay on BT-549 breast was 78.6%; in the assay on MDA-MB-435 melanoma, -86% (active); in the assay on SW-620 colon, 79.4%; in the assay on MCF7 breast, 47.9%; in the assay on HCT-116 colon, 38.7%; with HCC-2998 colon it was 115%. Also, the growth in the assay on KM12 colon is 90.6%.
On to `N#Cc1ccc(N2Cc3cc(Cl)ccc3OC3=C2C(=O)N(Cc2ccccc2)C3=O)cc1`, for which the growth in the assay on BT-549 breast was -50.5% (active); with MDA-MB-435 melanoma it was -42.5% (active); in the assay on SW-620 colon it was -75.8% (active); with MCF7 breast it was -1.6% (active); with HCT-116 colon, -82.7% (active); in the assay on HCC-2998 colon it was 40.4%. The growth with KM12 colon is 61.4%.
`CCN(CC)CC#CCOC(=O)[C@]1(C)CCC[C@]2(C)[C@H]3C[C@H]4C(C(C)C)=C[C@]3(CC[C@H]21)[C@@H]1C(=O)CCC(=O)[C@@H]14`: the growth was 63.7% in the assay with BT-549 breast; 74% in the assay with MDA-MB-435 melanoma; 55.1% in the assay with SW-620 colon; 25.1% with MCF7 breast; 35.8% in the assay on HCT-116 colon; 75% with HCC-2998 colon. Besides, in the assay with KM12 colon, the growth was 51.9%.
Turning to `CC(C)NS(=O)(=O)c1cccc(-c2ccc3c(=O)n(CCCN)c4c(c3c2)C(=O)c2ccccc2-4)c1`, the growth in the assay with BT-549 breast was 99.8%; in the assay on MDA-MB-435 melanoma, 107%; with SW-620 colon, 92.4%; in the assay on MCF7 breast, 101%; in the assay with HCT-116 colon it was 96.6%; with HCC-2998 colon it was 105%. Also, in the assay on KM12 colon, the growth is 98.9%.
Turning to `CC(=O)OC[C@]12CC[C@@H](c3cn(Cc4ccc(Cn5cc([C@@H]6CC[C@]7(COC(C)=O)CC[C@]8(C)[C@H](CC[C@@H]9[C@@]%10(C)CC[C@H](OC(C)=O)C(C)(C)[C@@H]%10CC[C@]98C)[C@@H]67)nn5)cc4)nn3)[C@@H]1[C@H]1CC[C@@H]3[C@@]4(C)CC[C@H](OC(C)=O)C(C)(C)[C@@H]4CC[C@@]3(C)[C@]1(C)CC2`, the growth in the assay with BT-549 breast is 91.4%; in the assay on MDA-MB-435 melanoma it was 105%; in the assay with SW-620 colon, 106%; in the assay with MCF7 breast it was 92.1%; in the assay on HCT-116 colon it was 109%; in the assay on HCC-2998 colon, 104%. In addition, in the assay on KM12 colon, the growth was 106%.
